Here are results for one compound from PubChem BioAssay AID1159580 (chemical genetic matrix, 2015).

A short description of this test: chemical genetic growth profiling, strain panel (AID 1159580).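 Note: tested at 20 µM; growth read once vehicle control cultures reached saturation at 30 °C; 1 = growth at the plate median or of vehicle wells; lower values mean less growth of the strain.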 As to conditions: S. cerevisiae deletion strains, growth OD.

About 2,000 (36%) of roughly 5,500 compounds were called active. About 18% were inconclusive and are not listed. The list shows a part of the results. A number with no mark means an inactive call. Cut-off read from the data, not from the text of the source: active = normalized growth mostly below about 0.91 (no sharp cut-off); inconclusive = no clear call, values can overlap the other calls; inactive = mostly above about 0.92.

Consider `CN1CCCC1CCOC(C)(c1ccccc1)c1ccc(Cl)cc1` (configuration not stated), for which the normalized growth runs as follows: (locus YAL013W, strain DEP1, active compounds read low) 0.981; (locus YAL040C, strain CLN3, active compounds read low) 0.986; (locus YCL061C, strain MRC1 (second series), active compounds read low) 0.982; (locus YDR363W, strain ESC2, active compounds read low) 0.983; (locus YER002W, strain NOP16, active compounds read low) 1; (locus YGR229C, strain SMI1, active compounds read low) 0.714 (active). For the same compound, the normalized growth is 0.955 (locus YMR263W, strain SAP30, active compounds read low); 0.995 (locus YNL175C, strain NOP13, active compounds read low); 1.03 (locus YNL197C, strain WHI3, active compounds read low); 1.01 (locus YNL224C, strain SQS1, active compounds read low); 0.986 (locus YOR083W, strain WHI5 (second series), active compounds read low); 0.996 (locus YPL241C, strain CIN2, active compounds read low).
